# Screens from PubChem.
# POLH inh: DNA polymerase eta (human) inhibition | Q9Y253 | recombinant Pol eta, fluorescent DNA replication assay | Potency, µM (titrated, usually from 114 µM), inactives show at the highest dose activity change, negative = inhibition, usual class: inhibitors | 390,000 compounds, 1.2% hits; note: % is set by controls: 0 for no effect and ±100 for the full control effect
#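 Pol eta at 10 nM preincubated with compounds 15 min at room temperature; reaction started with fluorescent substrate (50 nM final) and read kinetically at 0 and 10 min.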
# L3MBTL1 block: inhibitors of human L3MBTL1; Potency, µM (titrated, usually from 57.1 µM), inactives show top-dose activity, negative = inhibition, usual class: inhibitors; AlphaScreen L3MBTL1–H3K9me1 peptide binding; Q9Y468; 230,000 compounds, 0.66% hits; note: % is set by controls: 0 for no effect and ±100 for the full control effect; nearly all actives have a fitted effect of over 60% in size
#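 Displacement of a biotinylated histone H3(1-15) peptide monomethylated at Lys9 (75 nM) from L3MBTL1 (50 nM) was measured by AlphaScreen after a 30 min room-temperature compound incubation; cefsulodin titration served as intraplate control.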
# WRN helicase inh: WRN helicase (human) inhibition. AID 651768. 360,000 compounds, 0.46% hits. Potency, µM (top dose mostly 114 µM), inactives show at the highest dose activity change, negative = inhibition, usual class: inhibitors. Q14191. WRN helicase unwinding, fluorescent forked duplex, kinetic; note: % is set by controls: 0 for no effect and ±100 for the full control effect; nearly all actives have a fitted effect of over 55% in size
#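 WRN at 20 nM final preincubated with compound 15 min at room temperature; reaction started with 100 nM fluorophore/quencher forked duplex oligonucleotide and 2 mM ATP final. Unwinding followed kinetically by red fluorescence (ex 525, em 598 nm).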
# Pol beta inh: inhibitors of human DNA polymerase beta. Pol beta primer extension/strand displacement, fluorescence kinetic. Potency, µM (highest dose often 114 µM), for inactives: top-dose activity change, negative = inhibition, hits mostly inhibitors. 340,000 compounds, 1.3% hits. AID 485314; note: % is set by controls: 0 for no effect and ±100 for the full control effect
#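 Pol beta (10 nM) was preincubated with compound for 15 min at room temperature. The reaction was then started with 50 nM substrate and read immediately and after a further 10 min at room temperature.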
# POLI inh: inhibitors of human DNA polymerase iota; Q9UNA4; Pol iota fluorescent replication assay, 10 min; Potency, µM (series often up to 115 µM), inactives show at the highest dose activity, negative = inhibition, most hits filed as inhibitors; 390,000 compounds, 1% hits; AID 588590
# Target sequence (Q9UNA4 whole entry, looked up): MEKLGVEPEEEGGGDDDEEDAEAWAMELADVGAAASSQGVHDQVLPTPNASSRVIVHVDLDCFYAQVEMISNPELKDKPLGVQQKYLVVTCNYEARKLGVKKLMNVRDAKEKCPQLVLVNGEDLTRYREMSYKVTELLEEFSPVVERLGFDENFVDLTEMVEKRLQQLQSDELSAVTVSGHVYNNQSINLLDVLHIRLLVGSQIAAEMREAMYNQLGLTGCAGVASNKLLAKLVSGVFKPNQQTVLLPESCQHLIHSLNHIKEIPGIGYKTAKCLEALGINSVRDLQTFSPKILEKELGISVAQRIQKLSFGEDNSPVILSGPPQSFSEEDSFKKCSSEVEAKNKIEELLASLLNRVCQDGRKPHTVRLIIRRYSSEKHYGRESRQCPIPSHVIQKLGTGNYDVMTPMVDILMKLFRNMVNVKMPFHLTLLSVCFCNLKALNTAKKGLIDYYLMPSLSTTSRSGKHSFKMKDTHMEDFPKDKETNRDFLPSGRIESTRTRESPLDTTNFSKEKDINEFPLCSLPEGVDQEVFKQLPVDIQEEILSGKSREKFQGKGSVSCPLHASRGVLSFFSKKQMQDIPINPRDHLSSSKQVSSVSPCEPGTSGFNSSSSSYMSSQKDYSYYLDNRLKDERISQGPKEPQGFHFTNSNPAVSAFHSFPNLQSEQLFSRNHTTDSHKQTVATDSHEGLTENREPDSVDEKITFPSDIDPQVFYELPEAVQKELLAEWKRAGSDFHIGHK
#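 Fluorescent replication assay read twice, at 0 min and 10 min after adding 50 nM (final) substrate. Enzyme (10 nM) and compounds were first incubated 15 min at room temperature; enzyme-free buffer wells were negative controls.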
# POLK inh: blocks human DNA polymerase kappa activity; purified Pol kappa, fluorescent DNA synthesis assay, 10 min; 400,000 compounds, 0.53% hits; Potency, µM (series often up to 107 µM), inactives show top-dose activity, negative = inhibition, usual class: inhibitors; note: % is set by controls: 0 for no effect and ±100 for the full control effect
#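 First, compounds were pin-transferred onto 10 nM Pol kappa. After 15 min at room temperature, substrate was added to 50 nM final. Fluorescence was then measured kinetically at 0 and 10 min.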
# Active calls of the source: *; ? = inconclusive; . = no result given; ! = a repeat was not active; [ ] = dose if it differs, or a comment. Hits are enriched below; roughly 2.5% of the tested compounds scored in any of these assays. Calls come from the whole dose curve; as a rule, active = well fitted curve in the direction sought with a large enough effect; inconclusive = small, poorly fitted or top-dose-only effect, or another doubt; inactive = no such curve, though single readings can be large; an effect the other way counts as inactive or inconclusive. Potency is the fitted concentration of half-maximal effect.
SMILES,POLH inh,L3MBTL1 block,WRN helicase inh,Pol beta inh,POLI inh,POLK inh
O=c1c(O)c(-c2ccccc2O)oc2cc(O)cc(O)c12,.,.,.,.,.,4%[60.1 µM]
O=C(/C=C/c1ccc(Br)o1)Nc1nnc(C2CC2)s1,.,-8%,.,25µM*,.,.
Cc1nc2oc3c(NCc4ccccc4)ncnc3c2c2c1COC(C)(C)C2,14µM*,.,-2%,8%,19%,-6%
Oc1cc(CNC2CCCCC2)c(O)cc1CNC1CCCCC1,?,.,-13%,.,?,79µM*
Oc1ccc2c(c1)OCC1(O)Cc3cc(O)c(O)cc3C21 (stereo not drawn),18µM*,.,8.9µM*,.,41%,32µM*!
CCCOc1ccc(N)cc1N,?,-10%,56µM*,?,?,-30%
COc1cccc(NC(=O)NNC(=O)CCc2ccc(O)c(O)c2)c1,-5%,.,4%,42%,40µM*,25µM*
COc1ccc(NC(=O)CCn2c(=S)[nH]c3ccccc3c2=O)cc1Cl,35µM*,.,-7%,.,.,.
O=C(CSc1nnc(C2CC2)n1C1CC1)c1ccc(F)c(F)c1,1%,-4%,2%,.,6%,0%
O=S1(=O)CCN2N=C(C3CC3)SC2=N1,-15%,7%,-4%,40%,95%,-1%
O=C(N/N=C/C=C/c1ccco1)C(O)c1ccccc1 (stereo not drawn),50µM*,.,-27%,.,13µM*,?
COCc1cc(=O)[nH]c(Nc2nc3ccccc3o2)n1,-16%,0%,-15%,15%,-8%,-10%
Cc1ccc(NC(=O)CN2C(=O)S/C(=C\c3ccc(-c4cccc(C(=O)O)c4C)o3)C2=O)cc1,.,.,.,100µM*,.,.
COc1cc(-c2cc(=O)c3c(C)cc(O)cc3o2)cc(OC)c1OC,?,.,-16%,.,15%,-6%
CCc1ccc(NS(=O)(=O)c2ccc3[nH]cc(C(=O)N4CCc5ccccc54)c(=O)c3c2)cc1,?,?,-19%,18µM*,-65%,?
Cc1c(Cl)ccc2c1NC(=O)[C@]21[C@@H]2C(=O)N(Cc3ccccc3)C(=O)[C@@H]2[C@@H]2CCCN21,-16%,-22%,-7%,?,-2%,-15%
COc1cc(OC)cc(C(=O)N2CCN=C2SCc2cccnc2)c1,-3%,.,5%,39%,15%,13%
CSc1cccc(NC(=O)/C=C/c2ccco2)c1,79µM*,.,-11%[11.6 µM],32µM*,?,?
Cc1ccc2c(=O)cc(C(=O)NCCc3ccc(S(N)(=O)=O)cc3)oc2c1,22µM*,.,?,?,45µM*,-90%
CN(Cc1ccco1)C(=O)CCc1nc2sc3c(c2c(=O)[nH]1)CCCC3,?,.,-23%,8%,45µM*,?
COc1cc2nc(CC(O)c3nc4cc(OC)c(OC)cc4[nH]3)[nH]c2cc1OC (stereo not drawn),.,.,.,.,3.2µM*,10µM*
O=C1c2ccccc2C(=O)N1c1cccc(-c2csc(Nc3ccc4c(c3)OCO4)n2)c1,.,-30%,.,28µM*,.,.
CCC(Sc1ncccc1C(=O)Oc1cccc([N+](=O)[O-])c1)C(=O)Nc1ccccc1OC (stereo not drawn),-13%,-1%,-7%,7%,-10%,-24%
O=C(c1c[nH]c2ccc(S(=O)(=O)Nc3ccccc3F)cc2c1=O)N1CCCCCC1,0%,.,.,17%,?,-15%
CCOC(=O)Cc1nnc(NC(=O)c2ccccc2OCC)s1,-13%,-6%,1%,-3%,23%,-2%
SMILES,POLH inh,L3MBTL1 block,WRN helicase inh,Pol beta inh,POLI inh,POLK inh
O=C(CCCn1c(=O)c2cccn2c2ccccc21)Nc1cccc(Cl)c1,.,.,.,45µM*,0%,-26%
COc1cc2c[n+](C)c3c4ccccc4ccc3c2cc1OC,?,.,-22%,.,?,32µM*
CC(NC(=O)/C(C#N)=C/c1ccc(Cl)c([N+](=O)[O-])c1)c1ccccc1 (stereo not drawn),-20%,-12%,-7%,-1%,-8%,-12%
COc1ccc2c(CC(=O)OCC(=O)Nc3ccc(C)cc3)coc2c1,20µM*,?,-5%[11.6 µM],.,?,?
Cc1ccc2c(c1)C1C=CCC1C(C(=O)O)N2 (stereo not drawn),.,3.2µM*,.,3.5µM*,.,.
COc1ccc(S(=O)(=O)/N=C2/NC(=O)/C(=C\c3ccco3)S2)cc1,18µM*,?,-27%[57.1 µM],25µM*,?,?
Cc1cccc(COc2ccccc2C(=O)NC2CCC(O)CC2)c1 (stereo not drawn),-7%,1%,-9%,.,50%,-15%
COc1ccc(-c2nc3ccccc3s2)cc1NC(=O)c1cccc(F)c1,-29%,.,.,13µM*,?,-4%[60.1 µM]
CCOCCCNC(=O)Cn1cnc2c(cnn2-c2ccc(OC)cc2)c1=O,-13%,0%,14%,29%,3%,3%
O=C(/C=C/c1ccc([N+](=O)[O-])cc1)NCCc1ccccc1,-16%,5%,-3%,21%,32%,-6%
COc1ccc(NS(=O)(=O)c2ccc(C)c(C(=O)O)c2)cc1,79µM*,-24%,-6%[11.6 µM],45µM*,?,-10%
O=C(c1ccco1)N(CCCN1CCOCC1)c1nc(-c2ccc(F)cc2)cs1,-10%,-6%,-15%,3%,3%,-9%
COc1cccc(/C=C2\SC(=S)N(CCCC(=O)Nc3ccc(C(=O)O)cc3)C2=O)c1,?,.,2%,20%,-25%,-8%
CN(C)C(=O)CCc1nc2sc3c(c2c(=O)[nH]1)CCCC3,-15%,.,-7%,-1%,-7%,-5%
CCN1CCN(S(=O)(=O)c2ccc(Cl)c(C(=O)NCCOc3ccc(C)cc3)c2)CC1,-9%,1%,-3%,.,-11%,-15%
Nc1cc(S(=O)(=O)O)cc2ccc(S(=O)(=O)O)cc12,?,.,-15%,.,?,-24%
CCc1cccc(CC)c1NC(=O)c1cc(CN2C(=O)c3ccccc3C2=O)ccc1OC,-11%,5%,-6%,-14%,9%,-10%
Oc1ccc(COCc2ccccc2)c2cccnc12,-9%,8.9µM*,10%,?,-5%,-6%
O=C(N/N=C/c1ccc(OC(=O)c2ccccc2)cc1)c1cccnc1,?,.,56µM*,50µM*,?,-33%
